# Measured values as given in the supplement of paper PMC8728848.
# Many of the other results were omitted from the sample, so the strongest signals are more common in it than they were.
# Columns and labels:
# Assay in all cases: glycan array binding signal (z-score within array); higher = stronger binding
# [1] = tested on: Fuc(a1-2)Gal(b1-4)[Fuc(a1-3)]GlcNAc; conditions: glycan notation: IUPAC condensed, linker removed
# Summary of the method: (§1)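 Glycan array binding is given as a within-array Z-score, which can be read as non-binding when negative. The arrays, 3228 of them, came from the Consortium for Functional Glycomics database and were retained only where the protein sequence was available. Z-scores were averaged across arrays of the same protein sequence at different concentrations or buffers and across linkers.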
# [2] = tested on: Fuc(a1-2)Gal6S(b1-4)Glc6S; conditions: glycan notation: IUPAC condensed, linker removed
# Summary of the method: as §1
# [3] = tested on: Fuc(a1-2)Gal6S(b1-4)GlcNAc; conditions: glycan notation: IUPAC condensed, linker removed
# Summary of the method: as §1
# [4] = tested on: Fuc(a1-2)Gal(b1-4)GlcNAc(b1-3)[Fuc(a1-2)Gal(b1-4)GlcNAc(b1-6)]GalNAc; conditions: glycan notation: IUPAC condensed, linker removed
# Summary of the method: as §1
# [5] = tested on: Fuc(a1-2)Gal(b1-4)GlcNAc(b1-3)GalNAc; conditions: glycan notation: IUPAC condensed, linker removed
# Summary of the method: as §1
# [6] = tested on: Fuc(a1-2)Gal(b1-4)[Fuc(a1-3)]GlcNAc(b1-2)Man(a1-3)[Fuc(a1-2)Gal(b1-4)[Fuc(a1-3)]GlcNAc(b1-2)Man(a1-6)]Man(b1-4)GlcNAc(b1-4)GlcNAc; conditions: glycan notation: IUPAC condensed, linker removed
# Summary of the method: as §1
# [7] = tested on: Fuc(a1-2)Gal(b1-4)[Fuc(a1-3)]GlcNAc(b1-2)[Fuc(a1-2)Gal(b1-4)[Fuc(a1-3)]GlcNAc(b1-4)]Man(a1-3)[Fuc(a1-2)Gal(b1-4)[Fuc(a1-3)]GlcNAc(b1-2)Man(a1-6)]Man(b1-4)GlcNAc(b1-4)GlcNAc; conditions: glycan notation: IUPAC condensed, linker removed
# Summary of the method: as §1
# [8] = tested on: Fuc(a1-2)Gal(b1-4)[Fuc(a1-3)]GlcNAc(b1-3)GalNAc; conditions: glycan notation: IUPAC condensed, linker removed
# Summary of the method: as §1
# [9] = tested on: Fuc(a1-2)Gal(b1-4)GlcNAc(b1-2)Man; conditions: glycan notation: IUPAC condensed, linker removed
# Summary of the method: as §1
# [10] = tested on: Fuc(a1-2)Gal(b1-4)GlcNAc(b1-3)Gal(b1-4)GlcNAc(b1-3)Gal(b1-4)GlcNAc; conditions: glycan notation: IUPAC condensed, linker removed; mutation: R125K
# Summary of the method: as §1
# [11] = tested on: Fuc(a1-2)Gal(b1-4)GlcNAc(b1-3)Gal(b1-4)GlcNAc; conditions: glycan notation: IUPAC condensed, linker removed; mutation: R125K
# Summary of the method: as §1
# [12] = tested on: Fuc(a1-2)Gal(b1-4)GlcNAc(b1-3)[Fuc(a1-3)[Gal(b1-4)]GlcNAc(b1-6)]Gal(b1-4)Glc; conditions: glycan notation: IUPAC condensed, linker removed
# Summary of the method: as §1
# [13] = tested on: Fuc(a1-2)Gal(b1-4)GlcNAc(b1-6)GalNAc; conditions: glycan notation: IUPAC condensed, linker removed
# Summary of the method: as §1
# Fuc(a1-2)Gal(b1-4)GlcNAc = conditions: glycan notation: IUPAC condensed, linker removed
# Summary of the method: as §1
# [14] = tested on: Fuc(a1-2)Gal3S(b1-4)GlcNAc; conditions: glycan notation: IUPAC condensed, linker removed
# Summary of the method: as §1
# [15] = tested on: Fuc(a1-2)Gal6S(b1-3)GlcNAc; conditions: glycan notation: IUPAC condensed, linker removed
# Summary of the method: as §1
# [16] = tested on: Fuc(a1-2)Gal(b1-4)[Fuc(a1-3)]GlcNAc(b1-3)Gal(b1-4)[Fuc(a1-3)]GlcNAc; conditions: glycan notation: IUPAC condensed, linker removed
# Summary of the method: as §1
# [17] = tested on: Fuc(a1-2)Gal(b1-4)[Fuc(a1-3)]GlcNAc(b1-3)Gal(b1-4)[Fuc(a1-3)]GlcNAc(b1-3)Gal(b1-4)[Fuc(a1-3)]GlcNAc; conditions: glycan notation: IUPAC condensed, linker removed
# Summary of the method: as §1
# [18] = tested on: Fuc(a1-2)Gal(b1-4)GlcNAc(b1-2)[Fuc(a1-2)Gal(b1-4)GlcNAc(b1-4)]Man(a1-3)[Fuc(a1-2)Gal(b1-4)GlcNAc(b1-2)Man(a1-6)]Man(b1-4)GlcNAc(b1-4)GlcNAc; conditions: glycan notation: IUPAC condensed, linker removed
# Summary of the method: as §1
# [19] = tested on: Fuc(a1-2)Gal(b1-4)GlcNAc(b1-3)Gal(b1-4)GlcNAc(b1-2)Man(a1-3)[Fuc(a1-2)Gal(b1-4)GlcNAc(b1-3)Gal(b1-4)GlcNAc(b1-2)Man(a1-6)]Man(b1-4)GlcNAc(b1-4)GlcNAc; conditions: glycan notation: IUPAC condensed, linker removed
# Summary of the method: as §1
# Sequence of PILRb (Mus musculus), Q2YSF2 (Q2YSF2 entry or part of it): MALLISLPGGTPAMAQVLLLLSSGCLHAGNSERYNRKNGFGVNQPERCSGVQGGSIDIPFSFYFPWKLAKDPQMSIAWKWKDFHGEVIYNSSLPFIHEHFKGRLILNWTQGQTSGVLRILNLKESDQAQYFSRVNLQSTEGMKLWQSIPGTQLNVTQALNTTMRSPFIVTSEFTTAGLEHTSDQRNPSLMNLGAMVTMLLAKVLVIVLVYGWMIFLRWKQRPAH
# Sequence of PILRa (Mus musculus), Q2YSF3 (Q2YSF3 entry or part of it): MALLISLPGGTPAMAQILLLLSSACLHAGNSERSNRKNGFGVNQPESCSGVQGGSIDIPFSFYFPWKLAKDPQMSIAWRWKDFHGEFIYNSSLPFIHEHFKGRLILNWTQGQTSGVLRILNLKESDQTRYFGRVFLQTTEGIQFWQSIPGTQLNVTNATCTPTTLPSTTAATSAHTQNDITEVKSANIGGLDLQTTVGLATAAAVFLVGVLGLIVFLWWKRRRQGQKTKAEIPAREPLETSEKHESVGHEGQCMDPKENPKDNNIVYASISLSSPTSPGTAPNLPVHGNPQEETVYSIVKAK
# Sequence of Neurocan (Homo sapiens), O14594 (O14594 other isoform, or with tags, fused parts or gaps): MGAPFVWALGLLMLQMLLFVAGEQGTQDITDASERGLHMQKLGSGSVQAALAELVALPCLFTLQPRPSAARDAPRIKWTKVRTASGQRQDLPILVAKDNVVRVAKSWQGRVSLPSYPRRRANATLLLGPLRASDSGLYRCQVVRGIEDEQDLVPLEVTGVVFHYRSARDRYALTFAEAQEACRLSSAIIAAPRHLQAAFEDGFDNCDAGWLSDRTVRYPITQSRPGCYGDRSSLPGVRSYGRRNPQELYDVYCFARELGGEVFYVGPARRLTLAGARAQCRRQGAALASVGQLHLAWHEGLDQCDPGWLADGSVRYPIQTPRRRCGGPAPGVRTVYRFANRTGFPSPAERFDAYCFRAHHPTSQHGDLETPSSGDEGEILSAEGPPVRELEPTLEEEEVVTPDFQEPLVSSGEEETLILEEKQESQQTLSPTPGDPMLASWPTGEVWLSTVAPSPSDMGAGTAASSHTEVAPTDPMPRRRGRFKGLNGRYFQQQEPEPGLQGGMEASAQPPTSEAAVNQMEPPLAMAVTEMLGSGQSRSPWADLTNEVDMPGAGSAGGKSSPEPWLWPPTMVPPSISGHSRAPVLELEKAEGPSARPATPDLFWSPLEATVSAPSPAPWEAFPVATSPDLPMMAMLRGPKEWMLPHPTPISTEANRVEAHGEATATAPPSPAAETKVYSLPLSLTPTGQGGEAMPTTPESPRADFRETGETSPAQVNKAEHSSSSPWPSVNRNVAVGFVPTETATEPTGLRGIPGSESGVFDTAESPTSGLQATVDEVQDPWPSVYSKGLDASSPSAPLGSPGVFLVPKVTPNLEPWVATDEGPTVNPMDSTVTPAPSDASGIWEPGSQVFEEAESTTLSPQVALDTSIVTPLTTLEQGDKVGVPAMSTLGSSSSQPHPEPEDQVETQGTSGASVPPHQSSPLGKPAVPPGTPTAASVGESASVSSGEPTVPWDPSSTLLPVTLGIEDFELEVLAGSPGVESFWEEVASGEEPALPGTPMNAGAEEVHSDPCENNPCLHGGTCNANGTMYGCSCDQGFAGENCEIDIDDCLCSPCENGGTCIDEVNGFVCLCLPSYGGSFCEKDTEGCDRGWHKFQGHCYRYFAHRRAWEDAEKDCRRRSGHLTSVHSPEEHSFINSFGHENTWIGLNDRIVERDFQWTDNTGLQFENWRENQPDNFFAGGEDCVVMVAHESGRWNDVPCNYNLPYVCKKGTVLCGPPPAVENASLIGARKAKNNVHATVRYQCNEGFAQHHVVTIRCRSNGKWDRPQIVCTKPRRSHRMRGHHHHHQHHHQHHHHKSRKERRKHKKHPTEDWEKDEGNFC
# Sequence of Regenerating Gene IV (Homo sapiens), Q9BYZ8 (Q9BYZ8 whole entry, looked up): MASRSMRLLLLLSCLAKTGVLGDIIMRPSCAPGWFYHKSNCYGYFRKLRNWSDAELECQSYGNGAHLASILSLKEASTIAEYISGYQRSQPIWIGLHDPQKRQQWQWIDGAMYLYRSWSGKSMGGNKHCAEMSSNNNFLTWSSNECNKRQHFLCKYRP
# Sequence of 6RG (Lolium perenne), B9U140 (B9U140 entry or part of it): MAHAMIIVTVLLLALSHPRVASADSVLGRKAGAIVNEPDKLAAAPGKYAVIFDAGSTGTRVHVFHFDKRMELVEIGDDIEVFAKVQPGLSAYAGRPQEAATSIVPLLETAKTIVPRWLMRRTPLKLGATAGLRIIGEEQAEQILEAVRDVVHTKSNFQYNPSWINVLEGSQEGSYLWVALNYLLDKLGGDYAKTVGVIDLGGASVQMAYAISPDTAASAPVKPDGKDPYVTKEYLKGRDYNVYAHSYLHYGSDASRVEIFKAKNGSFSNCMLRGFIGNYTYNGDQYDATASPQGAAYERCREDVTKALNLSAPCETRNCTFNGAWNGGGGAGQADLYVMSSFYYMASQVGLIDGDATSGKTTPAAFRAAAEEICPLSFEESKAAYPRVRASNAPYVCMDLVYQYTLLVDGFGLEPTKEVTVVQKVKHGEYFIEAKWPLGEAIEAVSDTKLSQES
# Sequence of 6RG (Lolium perenne) (chain, as listed by the source): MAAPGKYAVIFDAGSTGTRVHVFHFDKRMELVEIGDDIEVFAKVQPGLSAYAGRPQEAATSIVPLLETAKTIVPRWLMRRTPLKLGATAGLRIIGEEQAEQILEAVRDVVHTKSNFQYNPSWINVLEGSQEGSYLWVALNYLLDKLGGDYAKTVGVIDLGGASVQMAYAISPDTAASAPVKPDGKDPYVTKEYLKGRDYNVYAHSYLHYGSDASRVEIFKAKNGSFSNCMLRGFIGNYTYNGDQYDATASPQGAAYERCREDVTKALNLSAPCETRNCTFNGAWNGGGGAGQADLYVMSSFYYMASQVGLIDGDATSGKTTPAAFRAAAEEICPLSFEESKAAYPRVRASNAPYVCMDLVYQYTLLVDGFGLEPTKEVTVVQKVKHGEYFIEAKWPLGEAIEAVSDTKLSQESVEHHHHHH
# Sequence of wLAT-1A (Homo sapiens), Q01650 (Q01650 whole entry): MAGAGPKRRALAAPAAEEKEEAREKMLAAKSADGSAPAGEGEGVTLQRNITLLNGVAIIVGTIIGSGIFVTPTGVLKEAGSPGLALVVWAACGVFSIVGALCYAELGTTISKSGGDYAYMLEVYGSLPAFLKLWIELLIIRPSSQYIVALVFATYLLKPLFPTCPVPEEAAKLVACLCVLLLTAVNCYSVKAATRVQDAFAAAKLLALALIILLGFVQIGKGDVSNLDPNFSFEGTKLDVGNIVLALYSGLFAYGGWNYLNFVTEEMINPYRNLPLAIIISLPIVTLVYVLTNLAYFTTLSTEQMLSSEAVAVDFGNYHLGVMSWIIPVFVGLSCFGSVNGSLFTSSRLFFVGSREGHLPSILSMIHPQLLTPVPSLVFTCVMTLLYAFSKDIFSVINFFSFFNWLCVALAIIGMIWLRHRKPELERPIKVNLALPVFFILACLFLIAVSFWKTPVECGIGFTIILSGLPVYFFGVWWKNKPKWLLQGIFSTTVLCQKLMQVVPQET
# Sequence of CHI3L1 (Homo sapiens), P36222 (P36222 whole entry): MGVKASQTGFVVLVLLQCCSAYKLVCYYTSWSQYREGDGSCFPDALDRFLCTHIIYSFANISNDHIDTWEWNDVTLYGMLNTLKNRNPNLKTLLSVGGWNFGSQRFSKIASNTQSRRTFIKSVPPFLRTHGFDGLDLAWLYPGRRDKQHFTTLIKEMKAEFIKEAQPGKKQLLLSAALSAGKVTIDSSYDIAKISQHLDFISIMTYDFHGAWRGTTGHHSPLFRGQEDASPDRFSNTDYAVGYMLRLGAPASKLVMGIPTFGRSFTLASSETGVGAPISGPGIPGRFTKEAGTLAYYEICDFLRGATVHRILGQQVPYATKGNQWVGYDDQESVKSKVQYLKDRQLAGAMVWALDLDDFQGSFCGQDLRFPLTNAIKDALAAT
# Sequence of SRLC (Mus musculus), Q8VIF6 (Q8VIF6 other isoform, or with tags, fused parts or gaps): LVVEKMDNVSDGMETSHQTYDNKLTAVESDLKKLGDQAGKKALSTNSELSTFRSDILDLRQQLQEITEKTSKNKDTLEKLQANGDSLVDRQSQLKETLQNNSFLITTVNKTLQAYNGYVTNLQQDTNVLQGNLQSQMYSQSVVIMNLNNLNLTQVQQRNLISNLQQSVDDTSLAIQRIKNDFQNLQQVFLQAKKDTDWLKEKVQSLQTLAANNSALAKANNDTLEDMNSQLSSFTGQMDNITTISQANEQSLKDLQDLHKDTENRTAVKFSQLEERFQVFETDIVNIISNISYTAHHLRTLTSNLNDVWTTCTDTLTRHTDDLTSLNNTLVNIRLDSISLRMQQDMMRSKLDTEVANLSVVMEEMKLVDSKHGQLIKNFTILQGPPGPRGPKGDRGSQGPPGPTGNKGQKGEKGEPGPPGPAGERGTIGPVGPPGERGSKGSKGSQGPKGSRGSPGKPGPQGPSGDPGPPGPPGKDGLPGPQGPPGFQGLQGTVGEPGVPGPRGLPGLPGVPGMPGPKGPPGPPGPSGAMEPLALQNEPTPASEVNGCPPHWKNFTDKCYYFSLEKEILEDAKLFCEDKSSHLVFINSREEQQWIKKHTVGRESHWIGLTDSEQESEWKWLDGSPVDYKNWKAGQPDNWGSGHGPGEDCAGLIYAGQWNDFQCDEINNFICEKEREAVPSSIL
# Sequence of Avaren (Actinomycete K97) (chain, as listed by the source): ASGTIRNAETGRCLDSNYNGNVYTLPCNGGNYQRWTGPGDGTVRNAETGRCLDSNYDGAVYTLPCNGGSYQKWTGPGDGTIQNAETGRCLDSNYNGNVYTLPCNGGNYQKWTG
substance,measurement,setting,value
Avaren (Actinomycete K97),glycan array binding signal (z-score),[1],-0.134
"Regenerating Gene IV (Homo sapiens), Q9BYZ8",glycan array binding signal (z-score),[2],3.23
"SRLC (Mus musculus), Q8VIF6",glycan array binding signal (z-score),[3],-0.208
"CHI3L1 (Homo sapiens), P36222",glycan array binding signal (z-score),[4],-0.129
"PILRb (Mus musculus), Q2YSF2",glycan array binding signal (z-score),[5],-0.066
same,glycan array binding signal (z-score),[6],2.37
same,glycan array binding signal (z-score),[7],0.151
same,glycan array binding signal (z-score),[8],11.4
same,glycan array binding signal (z-score),[1],-0.235
"Siglec-8 (Homo sapiens), Q9NYZ4",glycan array binding signal (z-score),[9],-0.065
same,glycan array binding signal (z-score),[10],-0.32
same,glycan array binding signal (z-score),[11],-0.565
same,glycan array binding signal (z-score),[12],-0.102
same,glycan array binding signal (z-score),[13],0.139
same,glycan array binding signal (z-score),Fuc(a1-2)Gal(b1-4)GlcNAc; mutation: R125K,-0.001
same,glycan array binding signal (z-score),[14],-0.157
same,glycan array binding signal (z-score),[15],0.008
same,glycan array binding signal (z-score),[2]; mutation: R125K,-0.235
"6RG (Lolium perenne), B9U140",glycan array binding signal (z-score),[2],0.291
6RG (Lolium perenne),glycan array binding signal (z-score),[16],-0.204
"PILRa (Mus musculus), Q2YSF3",glycan array binding signal (z-score),[17],-0.134
same,glycan array binding signal (z-score),[16],1.82
same,glycan array binding signal (z-score),[8],1.77
same,glycan array binding signal (z-score),[1],-0.097
"wLAT-1A (Homo sapiens), Q01650",glycan array binding signal (z-score),[3],-0.807
"Neurocan (Homo sapiens), O14594",glycan array binding signal (z-score),[18],0.982
same,glycan array binding signal (z-score),[7],2.6
MpAFP RI GFP (Marinomonas primoryensis),glycan array binding signal (z-score),[19],1.06
same,glycan array binding signal (z-score),[15],-0.023
"HARE (Homo sapiens), Q8WWQ8",glycan array binding signal (z-score),Fuc(a1-2)Gal(b1-4)GlcNAc,2.62
